# Measured values published in PubChem BioAssay AID912 (National Center for Advancing Translational Sciences (NCATS), 2007).
# Values joined by “and” are separate entries in the source; they are usually repeats but may differ in a detail not shown here. Identical values can stand only once. Among all 70,000 compounds or so, about 470 (0.67%) were called active. About 18% were inconclusive and are not listed. Calls come from the whole dose curve. Shown is part of a subset that was picked to be rich in actives. Entries that show only a call come without a potency. A structure can be active in one record and inactive in another.
# Assay: qHTS Assay for Anthrax Lethal Toxin Internalization; note: nearly all actives have a fitted effect of over 50% in size
# Conditions: Cells, FRET ratio (460/530); series mostly up to 40 µM
# Potency is the fitted concentration of half-maximal effect.
SMILES,"activity change, negative = inhibition",Potency
CN(CCCNC(=O)CN1C(=O)CC(C)(C)S(=O)(=O)c2ccccc21)C1CCCCC1,inactive,
CCN1CCCC1CNC(=O)c1cc2c(=O)n(C)c3ccccc3c2n1C (stereo unspecified),,10 µM (active)
C[C@@H](N)[C@@H](C)Cc1ccccc1,-3.08% [at 8 µM] (inactive),
Cc1ccc(Br)cc1,inactive,
Cc1cc(C)cc(C#CC2C=CC(Oc3ccc(C4CCCC4)cc3)C(CO)O2)c1 (stereo unspecified),-16.6% [at 8 µM] (inactive),
CCCN(C/C=C\I)[C@@H]1CCc2cccc(O)c2C1,inactive,
COc1ccc(NC(=O)C2CCCN(S(=O)(=O)c3cccc4cccnc34)C2)cc1 (stereo unspecified),,3.16 µM (active)
CCCCC(CC)CN (stereo unspecified),inactive,
CCOC(=O)c1[nH]c2ccc(OC)cc2c1NC(=O)N1CCOCC1,inactive,
COc1ccc2nccc(C(=O)O)c2c1,-6.5% [at 3.58 µM] (inactive),
COC(=O)[C@@]1(C)C=C[C@@H](Cc2ccccc2)N1C(C)=O,inactive,
N#Cc1cccc(-c2nc3cnc(N4CCNCC4)nc3n(C3CC3)c2=O)c1,inactive,
O=C1C[C@@H](O)[C@@H](O)[C@H]2[C@@H]3C(=O)N(Cc4ccc5c(c4)OCO5)C(=O)[C@@H]3CC[C@H]12,3.37% [at 8 µM] (inactive) and -9.87% [at 8 µM] (inactive),
CC(=O)OCC1OC(C#Cc2ccccc2Cl)C=CC1OC(C)=O (stereo unspecified),-7.54% [at 8 µM] (inactive),
CC(C)(C)[Si](OCC[C@@H]1C[C@@]1(C)[C@@H](NP(=O)(c1ccccc1)c1ccccc1)c1ccccc1)(c1ccccc1)c1ccccc1,inactive,
COc1cccc([C@H]2Oc3ccc(OC)cc3/C(=N\OCC[C@@H]3C=C[C@H](OC(C)=O)[C@H](COC(C)=O)O3)[C@@H]2O)c1,-2.18% [at 8 µM] (inactive),
CC(N)=NCc1cccc(CN)c1,inactive,
CC(C)CSC[C@@H]1O[C@H](n2cnc3c(N)nccc32)[C@H](O)[C@@H]1O,-14.1% [at 8 µM] (inactive),
CN(Cc1ccco1)c1ncncc1-c1ccoc1,inactive,
Cc1sc2c(c1C)c(=O)n(-c1ccccc1)c1nncn21,inactive,
O=C(Cl)c1ccccc1[N+](=O)[O-],inactive,
CCn1c(CNC(=O)c2ccc(OC)c(OC)c2)nnc1SCC(=O)Nc1ccccc1,inactive,
Brc1cc(Br)c(Oc2cc(Br)c(Br)cc2Br)cc1Br,,1 µM (active)
C[C@@H]1/C=C\CC(=O)OC[C@H]2O[C@@H](C=C[C@@H]2O)[C@H](C)/C=C\CC(=O)OC[C@H]2O[C@H]1C=C[C@@H]2O,0.461% [at 0.32 µM] (inactive),

SMILES,"activity change, negative = inhibition",Potency
CO[C@@H]1COC(=O)[C@H](Cc2ccccc2)NC(=O)C/C=C\[C@@H](C)[C@H](OC)COC(=O)[C@@H](C)NC(=O)C/C=C\[C@H]1C,5.09% [at 1.6 µM] (inactive) and -1.18% [at 8 µM] (inactive),
CCCCC[C@H](O)CCCC(=O)O,inactive,
CCOC(=O)c1nc(N)sc1C(=O)OCC,inactive,
COc1ccc(COC(=O)N/N=C2/C[C@@H](O)[C@@H](O)[C@@H]3[C@@H]4C(=O)N([C@@H](C)c5ccccc5)C(=O)[C@H]4CC[C@@H]23)cc1,-0.559% [at 8 µM] (inactive),
Cc1ccnc(-n2sc3ccccc3c2=O)n1,,0.316 µM (active)
CC(=O)N1[C@H](C)C=C[C@]1(Cc1ccccc1)C(=O)NCc1ccccn1,inactive,
CCC[C@@H]1C[C@@]1(CCC)[C@@H](NC(=O)c1ccccc1)c1ccc(C(=O)OC)cc1,inactive,
C=CCOC(=O)C(C(C)=O)C(NC(=O)OC)c1ccccc1 (stereo unspecified),-6.02% [at 8 µM] (inactive),
Cc1ncc(CC(=O)n2cc(C(=O)c3cc(Cl)ccc3O)cn2)s1,inactive,
CC(C)C[C@@H](CC(=O)N[C@@H](CCC(=O)O)CC(=O)O)NC(=O)[C@@H]1CCCC[C@H]1NC(=O)C[C@@H](NC(=O)C[C@H](Cc1c[nH]c2ccccc12)NC(=O)[C@@H]1CCCC[C@H]1N)C(C)C,inactive,
NCC[Se][Se]CCN,,0.0794 µM (active)
CN1[C@@H]2CC[C@H]1CC(OC(=O)c1cc(Cl)cc(Cl)c1)C2 (stereo partly specified),,inactive and 15.8 µM (active)
CC(C)CO,inactive,
CCOC(=O)c1sc(NC(=O)C(CC)Sc2nccn2C)nc1C (stereo unspecified),inactive,
Oc1cc2c(cc1O)CN(C(=S)NCCc1ccc(Cl)cc1)CCC2,,15.8 µM (active)
CN(C)CCSS(=O)(=O)O,-2.2% [at 8 µM] (inactive),
CN(C)CCCn1c2ccccc2c2cnccc21,-25.7% [at 8 µM] (inactive),
COC(=O)[C@@H]1CC[C@H](C)[C@@H](c2ccc(C)cc2)N1C(=O)c1ccc(/C=N\O[C@@H](C)c2cn([C@H](CO)Cc3ccccc3)nn2)cc1,5.23% [at 8 µM] (inactive),
Cc1nn(Cc2ccc(Cl)c(Cl)c2)c(C)c1NC(=O)c1cc(C2CC2)on1,inactive,
COc1ccc(Br)c2c1C[C@H](C(=O)O)CC2,-10.3% [at 8 µM] (inactive),
CO[C@H]1COC(=O)[C@@H](C)NC(=O)C/C=C\[C@@H](C)[C@H](OC)COC(=O)C/C=C\[C@@H]1C,5.17% [at 8 µM] (inactive),
CC1(C)Cc2ccccc2-c2nc(CN3CCOCC3)[nH]c(=O)c21,inactive,
O=C(NCCc1ccc(Cl)cc1)C1CC(=O)N(C2CCCCC2)C1 (stereo unspecified),inactive,
C=CCOC(=O)COCCC(C)C,inactive,

SMILES,"activity change, negative = inhibition",Potency
COC(=O)C1(C)C=CC2(CCCCC2)N1C(C)=O (stereo unspecified),inactive,
CCCC(Cl)CCCC(Cl)CCC(Cl)CCC(Cl)CCC(Cl)CCCC(Cl)CCC (stereo unspecified),inactive,
CC1(C)OC(C(O)(c2ccccc2)c2ccccc2)C(C(O)(c2ccccc2)c2ccccc2)O1 (stereo unspecified),-5.79% [at 8 µM] (inactive),
COc1ccc(/C=C/NC(=O)Cc2ccc(OC)c(OC)c2)cc1,-11.3% [at 8 µM] (inactive),
C=C1c2cc(CC)ccc2NC(=O)N1c1ccc(C)cc1,,10 µM (active)
CCCCCCCCCCCC(=O)O[C@H](CC(=O)O)C[N+](C)(C)C,inactive,
Cn1c(=O)c(C(=O)Nc2ncccn2)c(O)c2ccccc21,inactive,
CCOC(=O)Cn1c(CN(Cc2ccccc2)Cc2ccccc2)nc2c1c(=O)[nH]c(=O)n2C,inactive,
CC(=O)N1CCC2(CCCN(Cc3ccccc3)C2)CC1,inactive,
CNC(=O)C1(C)C=CC2(CCCCC2)N1C(C)=O (stereo unspecified),inactive,
C=C(C)C1CC=C(C)C(O)C1 (stereo unspecified),inactive,
O=C(Cl)c1ccc([N+](=O)[O-])cc1,inactive,
FC(F)(F)c1ccccc1-c1cc(NCc2ccccc2)ncn1,inactive,
O=C(O)c1ccc(C(=O)O)c2c(C(=O)O)ccc(C(=O)O)c12,-1.24% [at 8 µM] (inactive),
O=C(CSC1=Nc2ccccc2C2=NC(c3ccccc3)C(=O)N12)NCC1CCCO1 (stereo unspecified),inactive,
Cc1ccnc(N)c1,inactive,
c1cncc(-c2nc(N3CCNCC3)c3ccccc3n2)c1,inactive,
CCCOC(=O)Nc1ccccc1C(N)=O,inactive,
Cc1ccccc1OCC(=O)Nc1ccc(N2CCN(C(=O)C(C)C)CC2)c(Cl)c1,,12.6 µM (active)
COCCn1c(=O)c(C)nc2cnc(N(C)C)nc21,inactive,
COC(=O)[C@H]1C[C@@H]1[C@H](NC(=O)Oc1ccc(F)cc1)c1ccccc1,inactive,
N#CCCn1c(=O)c(-c2cc(F)cc(F)c2)nc2cnc(Oc3ccccc3)nc21,inactive,
Cc1cccc(Br)c1,inactive,
O=C(Nc1ccccc1-c1nnn(CC(=O)N2CCN(c3ccccc3)CC2)n1)c1cccs1,inactive,

SMILES,"activity change, negative = inhibition",Potency
CC(C)=CCC/C(C)=C/CO/N=C1/C[C@@H](O)[C@@H](O)[C@@H]2[C@@H]3C(=O)N(C(C)(C)C)C(=O)[C@H]3CC[C@H]12,4.39% [at 1.6 µM] (inactive),
CCS(=O)(=O)N(C)[C@@H]1c2cc(C#N)ccc2OC(C)(C)[C@H]1O,inactive,
O=C(Nc1ccncc1)c1cc2ccccc2o1,inactive,
COc1ccc2[nH]cc(CCNc3ncnc4ccc(-c5ccc(C(=O)N(C)C)cc5)cc34)c2c1,inactive,
COC(=O)c1ccc(C(NC(=O)OCc2ccccc2)/C(C)=C/[C@@H](C)C(=O)NCc2cc(C)on2)cc1 (stereo partly specified),inactive,
Nc1cc(OC(=O)c2ccccc2Br)nn1S(=O)(=O)c1ccccc1,,10 µM (active)
CCCn1c(-c2ccc(F)cc2)nc2c(NCC3CCCN3CC)nc(C)nc21 (stereo unspecified),inactive,
CCCCCCCCCCCC(=O)O,inactive,
O=P(c1cccs1)(c1cccs1)c1cccs1,inactive,
C[N+](C)(CCCCCC[N+](C)(C)CCCN1C(=O)c2cccc3cccc(c23)C1=O)CCCN1C(=O)c2cccc3cccc(c23)C1=O,inactive,
CC(C(=O)O)N1C(=O)c2cccc3cccc1c23 (stereo unspecified),inactive,
O=C(c1ccncc1)N1CCC2(CCN(Cc3cc(C(F)(F)F)cc(C(F)(F)F)c3)CC2)CC1,inactive,
COc1ccc(C(=O)N2CCC3(CCCN(C(c4ccccc4)c4ccccc4)C3)CC2)cc1,inactive,
NS(=O)(=O)c1cc(C(=O)O)c(Cl)c([N+](=O)[O-])c1Cl,-7.65% [at 8 µM] (inactive),
Cc1ccc(S(=O)(=O)NC(=O)NN2C[C@H]3CCC[C@@H]3C2)cc1,-1.11% [at 3.58 µM] (inactive),
COC(=O)C1(Cc2ccccc2)C=C2C(=C(C)C(=O)C2C)CN1 (stereo unspecified),inactive,
Cc1c(NC(=O)Nc2ccccc2Cl)sc(=S)n1C,inactive,
Oc1ccc(O)c2c(O)cccc12,inactive,
NCCCNCCCCN(CCCN)/[N+]([O-])=N/O,inactive,
CCNCCCNCCCNCCCNCC,inactive,
Cn1c(C(=O)N2CCC(C(N)=O)CC2)cc2c(=O)n(C)c3ccccc3c21,inactive,
O=C(O)CS(=O)c1ccc2c3c(cccc13)C(=O)c1ccccc1-2 (stereo unspecified),1.15% [at 8 µM] (inactive),
S=c1c2[nH]cnc2ncn1CCSc1ncnc2nc[nH]c12,-7.68% [at 8 µM] (inactive),
COC(=O)C(C(=O)OC)[C@@H]1CCCC(=O)C1,8.84% [at 8 µM] (inactive),
